# About 83,000 compounds went through this panel and 20% of them were active in at least one assay; those are over-represented in the sample as a whole.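 The endpoint reported here, percent growth, reads 100 for growth as untreated, 0 for no net growth and -100 for all cells dead.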 Unmarked numbers belong to inactive results. Calls of active or inactive are those of the source. Rule for the calls: active = growth percent below 10; inactive = the rest.
# System: MDA-MB-468 breast
# Assay: NCI-60 one-dose screen, 48 h (100 = growth as untreated, 0 = no growth, -100 = all killed)
# Conditions: 10 µM unless noted
row,Compound,growth
1,CCCCCCCCCCCCC1CCC(=O)O1 (stereo not given),105%
2,C[C@@H](c1ccc2c(c1)[nH]c1ccc(Cl)cc12)c1nc2ccccc2[nH]1,-3.2% (active)
3,CC(=O)CC(=O)N(C)C,96.8%
4,Cc1nc2scc(-c3ccc(Cl)cc3)n2c(=O)c1CCN1CCOCC1,112%
5,Cc1cccc(/C=N/Nc2cc(C)c3cccc(C)c3n2)n1,88.7%
6,CNS(=O)(=O)Nc1nccc(Cc2c(C)c3ccc(Oc4ncccn4)cc3oc2=O)c1F,62.9%
7,N#CCC1=NC(c2cccs2)=Nc2ccccc2S1,82.2%
8,CC(C)n1cnc2c(=S)nc[nH]c21,104%
9,Cc1nc2cc(Nc3nc(Cl)nc(Nc4ccc(F)cc4)n3)ccc2n1Cc1ccccc1,76.2%
10,C/C(=N\O)c1ccccn1,97.6%
11,CO/C=C/C(=O)c1cc2cnc3c(=N)cc(NC(=O)C(C)C)c([nH]1)c23,-54.9% (active)
12,O=C1N[C@H]2[C@H](CS[C@H]2CCCCC(=O)N(CCP(c2ccccc2)c2ccccc2)CCP(c2ccccc2)c2ccccc2)N1,33.8%
13,O=C1N(c2ccccc2)C(=S)N[C@]12[C@H](c1ccccc1)C1CCCN1[C@]21C(=O)NC2C=CC(Cl)=C[C@H]21 (stereo not given in full),99.7%
14,Cn1cc(-c2nn3cc(-c4cccs4)nc3s2)c2cc(F)ccc21,44.4%
15,CCOC(=O)/C=C1\S/C(=N\Nc2cc(=O)[nH]c3ccccc23)N(c2ccccc2)C1=O,105%
16,CC(=O)c1sc(-c2ccccc2)cc1N,91.7%
17,N#CC(=Nc1cccc(F)c1)C1=C(O)c2ccccc2C1=O,75.2%
18,COc1ccc2nc3c(cc2c1)C(=O)CC(c1ccccc1)C3 (stereo not given),68.3%
19,CCOC(=O)c1ccc2c(c1)nc(/C=C/c1ccc(Cl)cc1)n2-c1cc(C(C)(C)C)[nH]n1,58.8%
20,Cc1c(Cl)cc(-n2c(=O)c3ccccc3c3ccccc3c2=O)cc1Cl,128%
21,N#CC1=C(N)Oc2c(sc3c(F)cccc23)C1c1ccc([N+](=O)[O-])cc1 (stereo not given),-41.6% (active)
22,S=C1CC(=S)NC(=S)N1,95.8%
23,COc1cccc(/C(C#N)=C/c2nc3c(N4CCOCC4)nc(Cl)nc3n2C)c1,-63% (active)
24,CCc1c2c(nc3ccc(OC(=O)OCc4ccc(B5OC(C)(C)C(C)(C)O5)cc4)cc13)-c1cc3c(c(=O)n1C2)COC(=O)[C@]3(O)CC,-33.6% (active)
25,CCCCNc1cc(-c2cn[nH]c2-c2cc(C)cc(OC)c2)nc(-c2cccnc2)n1,78.4%

# From PubChem BioAssay (NCI)
